# Hits are enriched below; roughly 19% of the tested compounds scored in any of these assays.
# DT40 TDP1 no CPT: qHTS for Inhibitors of human tyrosyl-DNA phosphodiesterase 1 (TDP1): qHTS in cells in absence of CPT. DT40 Tdp1-/- hTDP1 cells, no CPT, ATP luminescence, 48 h. Potency, µM (doses to about 46.2 µM), for the others: at the top dose activity change, negative = growth inhibition, hits mostly inhibitors. 420,000 tested, 15% active. AID 686978, 2013; further: potency means the concentration at half of the fitted maximal effect; on the % scale 0 is the no-effect control and ±100 the full control effect; nearly all actives have a fitted effect of over 55% in size
#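 Camptothecin absent (DMSO only). Human TDP1-complemented DT40 knockout cells, 400 cells/well, 37 °C for minimum 48 hr; ATP measured via CellTiter-Glo, 30 min dark incubation, luminescence.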
# HepG2 viability: counter-screen for TGF-b inhibitors: cytotoxicity in HepG2 cells; 410,000 tested, 0.76% active; AID 588856; Potency, µM (top dose mostly 46.1 µM), without a hit: top-dose activity change, negative = cytotoxicity, most hits filed as cytotoxic; HepG2 CAGA-GFP viability, ATP luminescence, 18 h; further: potency means the concentration at half of the fitted maximal effect
#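 HepG2 CAGA-GFP cells (1000/well, DMEM with 1% FBS) received compound, then TGF-beta at 500 pg/mL final, and were incubated 18 hours at 37 degrees C. Viability was read by CellTiter-Glo luminescence. Media-only wells were set as complete cell-killing and DMSO as no toxicity.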
# TGFb inhibitor: blocks TGF-b signaling | HepG2 CAGA-GFP TGF-b/SMAD3 reporter, GFP fluorescence, 18 h; TGF-beta stimulated, 500 pg/mL final | Potency, µM (doses to about 46.1 µM), for inactives: top-dose activity, negative = inhibition, hits mostly inhibitors | 410,000 tested, 1.2% active | AID 588855; further: potency means the concentration at half of the fitted maximal effect; on the % scale 0 is the no-effect control and ±100 the full control effect; nearly all actives have a fitted effect of over 65% in size
#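 HEPG2 CAGA-GFP, 1000 cells/well; 2 h settle, 37 C; cpd via pin tool; TGF-b 500 pg/mL final; 18 h, 37 C; GFP imaging ex488/em500-530; %Activity normalised to -TGF-b and +DMSO controls; CRC fit, curve class.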
# DT40 TDP1 CPT: growth inhibition of DT40 Tdp1-/-;hTDP1 cells with camptothecin (screen for TDP1 inhibitors); chicken DT40 Tdp1-/-;hTDP1 cells + 20 nM CPT, ATP luminescence, 48 h; Potency, µM (doses to about 46.2 µM), for inactives: at the highest dose activity change, negative = growth inhibition, hits mostly inhibitors; 420,000 tested, 12% active; further: potency means the concentration at half of the fitted maximal effect; on the % scale 0 is the no-effect control and ±100 the full control effect; nearly all actives have a fitted effect of over 55% in size
#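 Chicken DT40 Tdp1-/- cells complemented with human TDP1, 400 cells/well, exposed to compounds plus 20 nM camptothecin for at least 48 h at 37 C; viability read as ATP content by CellTiter-Glo luminescence.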
# IL1B secr inh: blocks inflammasome-driven IL-1 beta release; activity change, % at 57.5 µM; THP-1 LPS/ATP IL-1B secretion, AlphaLISA, 16 h; stronger effect = lower value; 360,000 tested, 4.7% active; in the data active means activity change below about -50%; inconclusive means mostly about -30% to -49%; further: on the % scale 0 is the no-effect control and ±100 the full control effect
#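 THP-1 cells pretreated 1 hr with compounds (up to 57.5 uM final), then stimulated with LPS (250 ng/mL final) plus ATP (1.25 mM final); secreted IL-1B measured by AlphaLISA after 16 hr, decreased signal indicating inhibition.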
# TDP1 block: blocks human tyrosyl-DNA phosphodiesterase 1 | Potency, µM (highest dose often 130 µM), without a hit: top-dose activity change, negative = inhibition, most hits filed as inhibitors | recombinant TDP1, AlphaScreen DNA substrate cleavage | Q9NUW8 | 350,000 tested, 0.28% active; further: potency means the concentration at half of the fitted maximal effect; on the % scale 0 is the no-effect control and ±100 the full control effect; nearly all actives have a fitted effect of over 40% in size
# Target sequence (Q9NUW8 whole entry, looked up): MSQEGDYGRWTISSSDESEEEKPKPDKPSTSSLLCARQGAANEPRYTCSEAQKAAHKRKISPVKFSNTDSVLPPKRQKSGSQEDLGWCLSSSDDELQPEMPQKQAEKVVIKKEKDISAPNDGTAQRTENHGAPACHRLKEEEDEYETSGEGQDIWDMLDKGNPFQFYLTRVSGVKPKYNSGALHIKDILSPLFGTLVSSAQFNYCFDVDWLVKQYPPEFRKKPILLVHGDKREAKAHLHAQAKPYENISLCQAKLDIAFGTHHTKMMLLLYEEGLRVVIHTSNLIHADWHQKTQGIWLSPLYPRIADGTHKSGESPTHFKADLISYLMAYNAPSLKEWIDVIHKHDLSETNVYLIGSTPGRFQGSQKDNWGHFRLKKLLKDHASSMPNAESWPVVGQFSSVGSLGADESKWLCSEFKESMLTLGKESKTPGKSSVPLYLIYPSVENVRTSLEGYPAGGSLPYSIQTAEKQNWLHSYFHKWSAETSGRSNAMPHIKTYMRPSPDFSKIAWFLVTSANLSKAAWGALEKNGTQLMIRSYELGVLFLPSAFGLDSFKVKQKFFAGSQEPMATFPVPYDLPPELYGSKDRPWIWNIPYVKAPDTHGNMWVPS
#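 AlphaScreen read-out: signal falls as enzyme removes the 3' tyrosine-FITC from a 5'-biotinylated DNA oligo (15 nM, 5 min, RT). Enzyme was E. coli-made recombinant Tdp1 at 1 nM, exposed to compound for 15 min beforehand; beads 10 ug/ml, 10 min.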
# Active calls of the source: *; ? = inconclusive; nt = no result given; [ ] = remark or other dose. Unless noted, the call rests on the fitted dose curve; in most records, active means well fitted curve in the direction sought with a large enough effect; inconclusive means small, poorly fitted or top-dose-only effect, or another doubt; inactive means no such curve, though single readings can be large; an effect the other way counts as inactive or inconclusive.
SMILES,DT40 TDP1 no CPT,HepG2 viability,TGFb inhibitor,DT40 TDP1 CPT,IL1B secr inh,TDP1 block
CC1Cc2cc(/C=C3/SC(=S)NC3=O)ccc2O1 (centres undefined),18.4µM*,-5.0%,21.6%,0.0%,18.0,nt
CC(=O)Nc1ccc(NC(=O)C2CCN(C(=O)c3cccs3)CC2)cc1,-11.3%,9.5%,0.9%,23.1µM*,?,-5.1%
CC1(C)N=C(N)N=C(N)N1c1cc(Cl)ccc1Cl,?,-87.2%,-3.9%,-11.3%,-18.8,nt
COc1ccc(-n2nc(C(=O)NCC(=O)N3CCC(C)CC3)c3ccccc3c2=O)cc1,?,-24.4%,-15.3%,-4.3%,?,-4.4%
COc1cccc(NCc2nnc(SC(C(=O)N(C)C)c3ccccc3)n2C2CCCCC2)c1 (centres undefined),-27.2%,1.9%,0.0%,6.0%,nt,nt
CC(=O)OC[C@@H]1O[C@@H](O/N=C2/C[C@@H](O)[C@@H](O)[C@@H]3[C@@H]4C(=O)N(C5CCCCC5)C(=O)[C@H]4CC[C@@H]23)[C@H](OC(C)=O)[C@H](OC(C)=O)[C@@H]1OC(C)=O,nt,nt,nt,nt,nt,3.7%[21 µM]
O=C(Nc1ccc(Oc2cccc(C(F)(F)F)c2)nc1)c1ccco1,11.6µM*,-22.2%,-2.8%,-16.5%,-13.3,0.0%
CCOc1ccc(S(=O)(=O)Nc2ccc3c(c2)n(C)c(=O)n3C)cc1,7.31µM*,-20.0%,12.4%,?,12.8,1.1%[0.0935 µM]
O=C(Nc1ccc(F)cc1)/C(Cl)=C/c1ccccc1,?,29.9%,21.4%,-1.6%,-1.6,2.5%
CN(C)CCNC(=O)c1ccc(Sc2ccc(Br)cc2)c([N+](=O)[O-])c1,23.1µM*,-29.6%,-16.2%,16.4µM*,-70.3*,4.6%
COc1ccc2oc(=O)c(-c3nc(C)cs3)cc2c1,-20.7%,-5.5%,-6.0%,-19.6%,-7.7,-2.4%
CCC(=O)C1=C(c2ccc(C)cc2)N(C(=O)CC)n2c(nnc2C2CCCCC2)S1,25.9µM*,0.3%,15.3%,?,nt,0.0%
CCOC(=O)c1oc2ccc(S(=O)(=O)n3nc(-c4ccc(OC)cc4)cc3N)cc2c1C,2.91µM*,5.8%,-23.5%,2.91µM*,17.9,2.6%
CCN(c1ccccc1)S(=O)(=O)c1ccc(NC(=O)c2nc(SC)ncc2Cl)cc1,20.6µM*,-48.4%,?,11.6µM*,nt,6.1%
NC(=O)c1c(NC(=O)c2ccncc2)sc2c1CCCC2,16.4µM*,-28.2%,-40.0%,?,-9.3,2.3%
Fc1cccc(CSc2nc(NCCc3ccccc3)c3ccccc3n2)c1,23.1µM*,-14.9%,-4.7%,16.4µM*,nt,-9.3%
COc1ccc2cc(Br)ccc2c1CC(=O)NC1CC(C)(C)NC(C)(C)C1,23.1µM*,-90.1%,-59.8%,?,-65.7*,1.4%
CNC(CC(=O)c1ccc([N+](=O)[O-])cc1)C(Cl)(Cl)Cl (centres undefined),2.59µM*,10µM*,3.16µM*,2.31µM*,-67.4*,4.2%
O=C(c1cccc(Cl)c1)N1CCC(=O)N(C(COCc2cccc(Cl)c2)Cc2ccccc2)CC1 (centres undefined),?,-23.0%,?,?,?,1.3%
CC1Cc2ccccc2N1S(=O)(=O)c1cccc(C(=O)N2CCCCC2)c1 (centres undefined),16.4µM*,-19.6%,-27.7%,20.6µM*,?,0.1%
Cc1ccc(S(=O)(=O)Nc2cccc(C(=O)NCc3cccnc3)c2)cc1F,4.61µM*,-23.3%,?,?,16.4,1.0%
COc1ccccc1N1CCN(C(=O)CCNS(=O)(=O)c2ccc(Br)s2)CC1,18.4µM*,-6.1%,?,23.1µM*,-5.9,2.0%
CN(C)c1ccc(-c2nc(N3CCNCC3)c3ccccc3n2)cc1,?,nt,nt,?,nt,14.4%[56.1 µM]
FC(F)(F)c1ccc(CN2CCCCCC2)cc1,8.2%,-0.5%,9.5%,0.3%,11.3,-7.0%
CCNC(=O)NC(=O)c1csc([N+](=O)[O-])c1,-11.9%,9.2%,-2.1%,-0.1%,-3.2,4.1%
SMILES,DT40 TDP1 no CPT,HepG2 viability,TGFb inhibitor,DT40 TDP1 CPT,IL1B secr inh,TDP1 block
CCOC(=O)C1CCCN(S(=O)(=O)c2ccc(NC(C)=O)cc2)C1 (centres undefined),-49.9%,-7.9%,-5.5%,-34.9%,-10.8,7.1%
CSc1nnc(-c2ccccc2N=Cc2c(C)[nH]n(-c3ccc4ccccc4c3)c2=O)c(=O)[nH]1,?,-58.6%,0.2%,20.6µM*,48.8,10.1%
CN(C)c1ccc2ccc3cccc4ccc1c2c34,-19.4%,-26.6%,49.9%,-24.4%,nt,nt
O=C1CCC=C1C(O)c1ccccc1 (centres undefined),nt,nt,nt,nt,nt,-4.4%
COc1ccc(-c2cc(C3CCN(CC(O)C(F)(F)F)CC3)[nH]n2)cc1 (centres undefined),?,-34.0%,-19.2%,?,-11.3,nt
Cc1ccc2[nH]c(CSc3nnc(NC(=O)c4ccccc4F)s3)cc(=O)c2c1,10.3µM*,-1.4%,-2.5%,10.3µM*,nt,8.1%
N#CC1(Nc2ccc(S(N)(=O)=O)cc2)CCCC1,?,0.2%,-5.2%,?,1.8,nt
COC(=O)C1=CN(c2ccc(C)cc2)C(N)=C(C#N)C1c1ccc(OC)cc1 (centres undefined),?,nt,nt,?,-0.1,nt
COc1cc(NC(=O)C(C)N2CCN(C(=O)C3CC3)CC2)cc(OC)c1 (centres undefined),1.1%,-3.2%,-3.3%,1.2%,-2.6,0.4%
CC1=C(C#N)c2nc(N)c(C#N)c(C)c2/C1=C\c1ccc(-c2ccccc2C(=O)O)o1,-5.7%,7.0%,-1.9%,-6.3%,-87.5*,nt
CC(=O)Nc1ccc(C(=O)CCl)cc1,2.06µM*,-53.2%,?,1.46µM*,-103.8*,2.6%
CCOC(=O)c1ccc(NC(=O)CSc2cc(-c3ccccc3)nc(C)n2)cc1,?,-25.5%,-20.7%,?,nt,-3.6%
O=C(N/N=C/c1ccc(O)cc1)c1ccncc1,-3.2%,-30.8%,3.0%,0.2%,35.9,nt
COc1cccc(Nc2nnc(-c3cc4ccc(O)cc4oc3=O)s2)c1,23.1µM*,-1.5%,nt,?,nt,?
O=C(/C=C/c1ccco1)Oc1cccc2cccnc12,?,-47.1%,?,?,-94.4*,-8.2%
